Common to all, as to assay: NCI-60 one-dose screen, 48 h (100 = growth as untreated, 0 = no growth, -100 = all killed)
Holding throughout (conditions): 10 µM

In test [1] the test system is T-47D breast.
Test [2] concerns BT-549 breast.
Test [3] deals with MDA-MB-435 melanoma.
For test [4], the system named is SW-620 colon.
Test [5] relates to MCF7 breast.
Test [6] deals with HCT-116 colon.
Test [7] deals with HCC-2998 colon.
The test system of test [8] is KM12 colon.

Each structure is given as a SMILES string. This is part of a sample that, as a whole, favours compounds with a hit. Of some 83,000 tested, about 20% had one in any assay.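 How to read the values: 0–100, growth inhibition (40 = 60% inhibited); 0, no net growth; -100 to 0, cell death (-40 = 40% of starting cells died; -100 = all dead).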 Unmarked numbers belong to inactive results. Calls of active or inactive are those of the source. How the source made its calls: active means growth percent below 10; inactive means the rest.

For `O=[N+]([O-])c1ccc(/C(=C/c2ccccc2)[n+]2ccccc2)cc1`, the growth was 112% in test [1]; 109% in test [2]; 101% in test [3]; 103% in test [4]; 98.7% in test [5]; 107% in test [6]. The growth in test [7] is 126%; in test [8], 125%.
With `COc1cc(C(=O)/C=C/c2c[nH]c3ccccc23)cc(OC)c1OC`, the growth is 63.2% in test [1]; -9.31% (active) in test [2]; 7.59% (active) in test [3]; 37.3% in test [4]; 12.5% in test [5]; 12.2% in test [6]. In addition, the growth in test [7] is 19.6%; in test [8], 11.5%.
On to `CC(=O)[C@H]1CC[C@]2(C)[C@@H]1CC[C@@H]1[C@@]3(C)CC(CCC#N)(CCC#N)C(=O)C(C)(C)[C@@H]3CC[C@]12C`, for which the growth was 91.2% in test [1]; 103% in test [2]; 92.4% in test [3]; 88.8% in test [4]; 90.1% in test [5]; 96% in test [6]. Further, the growth in test [7] was 100%; in test [8] it was 94.5%.
For `COc1cc(/C=C/c2cc(/C=C/c3ccc(O)c(OC)c3)[nH]c(=O)n2)ccc1O`, the growth is 59.1% in test [1]; 55% in test [2]; 56.9% in test [3]; 43.6% in test [4]; 52.1% in test [5]; 34.7% in test [6]. Also, the values for the growth in test [7] and in test [8] were 71% and 29.3%, respectively.
With `CN1C(=O)C2(Nc3cc(Cl)ccc3S2)c2cc(Cl)ccc21` (stereo not drawn), the growth in test [1] was 71.6%; in test [2] it was 80.1%; in test [3], 98.4%; in test [4], 94%; in test [5], 75.4%; in test [6] it was 82.9%. For the same compound, the results for the growth in test [7] and in test [8] were 93.5% and 99%, respectively.
Regarding `COc1cc(NC(=O)Nc2cnc(Nc3ccc(N4CCOCC4)cc3)nc2Oc2cccc(OC)c2)cc(OC)c1`, the growth in test [1] was 49.6%; in test [2], 28.8%; in test [3] it was 51.6%; in test [4] it was 72.6%; in test [5], 50.6%; in test [6] it was 32.4%. Besides, the values for the growth in test [7] and in test [8] were 45.4% and 53.3%, respectively.
Consider `CN1C(C(=O)Nc2ccccn2)=C(O)c2sc(Cl)cc2S1(=O)=O`, for which the growth was 92.6% in test [1]; 108% in test [2]; 97.6% in test [3]; 95.8% in test [4]; 96.6% in test [5]; 100% in test [6]. The growth was 95.1% in test [7] and 104% in test [8].
`O=C1c2c(c3c4ccccc4n(CCCCCCN4CCOCC4)c3c3[nH]c4ccccc4c23)C(=O)N1O`: the growth is 79.9% in test [1]; 91.9% in test [2]; 56.4% in test [3]; 4.79% (active) in test [4]; 6.49% (active) in test [5]; -16% (active) in test [6]. In addition, the growth was 87.8% in test [7] and 78% in test [8].
For `COc1ccc2nc(-c3ccc(Cl)cc3)cc(-c3nnc(SC/C(=N\O)c4ccccc4)n3-c3ccccc3)c2c1`, the growth is 63.5% in test [1]; 90.8% in test [2]; 83.1% in test [3]; 90.5% in test [4]; 69.3% in test [5]; 67.9% in test [6]. Further, the growth in test [7] was 115%; in test [8], 69.2%.
For the compound `COc1ccc(Nc2cnc3cc(NS(=O)(=O)c4ccc(C)cc4)ccc3n2)cc1`, the growth was 94.4% in test [1]; 98.1% in test [2]; 4.57% (active) in test [3]; 59.9% in test [4]; 61.6% in test [5]; 79.6% in test [6]. In addition, the growth in test [7] was 93.6%; in test [8], 71.3%.
For `N#CC1=CC2CN(Cc3ccccc3)C1C1C(=O)N(c3ccccc3)C(=O)C21` (stereo not drawn), the growth in test [1] was 99.5%; in test [2], 95%; in test [3] it was 105%; in test [4], 95.2%; in test [5] it was 97.1%; in test [6], 101%. Also, the growth was 92.1% in test [7] and 103% in test [8].
On to `Cn1cnc([N+](=O)[O-])c1/C=C1\Oc2ccc(Br)cc2C1=O`, for which the growth in test [1] was 98.1%; in test [2], 95.8%; in test [3] it was 78%; in test [4], 82.6%; in test [5], 47.9%; in test [6] it was 56.9%. Moreover, the results for the growth in test [7] and in test [8] were 101% and 93.9%, respectively.
Take `CCN1CC(CCN2CCOCC2)C(C(c2ccccc2)c2ccccc2)C1=O` (stereo not drawn): the growth in test [1] is 99.6%; in test [2], 109%; in test [3] it was 99.3%; in test [4] it was 106%; in test [5], 97.9%; in test [6], 114%. Further, the growth was 105% in test [7] and 117% in test [8].
Turning to `COc1ccc(/C=C2\CCCC3=C2NC(N)=NC3c2ccc(OC)cc2)cc1` (stereo not drawn), the growth was 104% in test [1]; 112% in test [2]; 90.2% in test [3]; 95.8% in test [4]; 72.3% in test [5]; 78.6% in test [6]. Besides, the growth is 116% in test [7] and 87.2% in test [8].
As to `CCN(CC)CCCC(C)Nc1c2ccc(Cl)cc2nc2ccc(OC)cc12` (stereo not drawn), the growth in test [1] is 14%; in test [2], 56.2%; in test [3] it was -18.9% (active); in test [4], -19.1% (active); in test [5], -11.6% (active); in test [6] it was 12.3%. In addition, the growth is 15.3% in test [7] and 22.1% in test [8].
As for `COc1cc(C(=O)/C(C)=C/c2c[nH]c3ccccc23)cc(OC)c1OC`, the growth in test [1] is 53%; in test [2], -9% (active); in test [3], 5.74% (active); in test [4], 29.9%; in test [5] it was 15.4%; in test [6], 2.11% (active). The growth in test [7] is 15.2%; in test [8], 16.5%.
As to `CCOc1ccccc1/C=N\N=C\c1ccccc1O`, the growth in test [1] was 78.5%; in test [2], 84.2%; in test [3], 107%; in test [4], 105%; in test [5] it was 84.2%; in test [6] it was 98.8%. The results for the growth in test [7] and in test [8] were 102% and 95.3%, respectively.
In the case of `COc1cc2cc(Oc3ccc(NC(=O)c4cc(C(F)(F)F)cc(C(F)(F)F)c4)cc3)c(C)nc2cc1OC`, the growth in test [1] was 86.7%; in test [2], 52.4%; in test [3], 49.1%; in test [4], 47.4%; in test [5], 29.5%; in test [6] it was 19.2%. Moreover, the growth in test [7] was 73.9%; in test [8], 37.6%.
`CN(C)CCC1(c2ccccc2)CCN(C)C1=O` (stereo not drawn): the growth in test [1] is 104%; in test [2] it was 106%; in test [3] it was 105%; in test [4], 103%; in test [5], 106%; in test [6], 110%. The growth in test [7] is 108%; in test [8], 103%.
Take `CN1CCN(CCC(=O)Nc2cccc(-n3cc(-c4ccncc4)c(-c4ccc(Cl)c(O)c4)n3)c2)CC1`: the growth is 62.9% in test [1]; 56.5% in test [2]; -37.9% (active) in test [3]; 20.9% in test [4]; 13.9% in test [5]; 19.1% in test [6]. The growth in test [7] was 82.2%; in test [8] it was 31.2%.
`COc1ccc(C(=O)CSc2nc(-c3cc(OC)ccc3OC)cc(-c3ccc(OC)cc3)c2C#N)cc1`: the growth in test [1] is 85.7%; in test [2] it was 89.9%; in test [3], 100%; in test [4], 110%; in test [5] it was 101%; in test [6], 94%. The growth was 108% in test [7] and 92.1% in test [8].
As for `O=C1CSC(=S)N1/N=C/c1ccc(Cl)s1`, the growth in test [1] is 102%; in test [2], 102%; in test [3], 106%; in test [4], 108%; in test [5] it was 101%; in test [6] it was 107%. Also, the growth in test [7] is 99.8%; in test [8], 97.5%.
Regarding `COc1cc2nc(SCC(=O)Nc3cc(OC)c(OC)c(OC)c3)n(Cc3ccccc3)c(=O)c2cc1OC`, the growth is 73.5% in test [1]; 14% in test [2]; 76.2% in test [3]; 91% in test [4]; 82.6% in test [5]; 52.1% in test [6]. For the same compound, the growth in test [7] was 77.2%; in test [8], 77.8%.
`CC[N+](CC)=c1ccc2nc3c(cc(NCc4ccccc4)c4ccccc43)oc-2c1`: the growth in test [1] is -55.9% (active); in test [2], 39.4%; in test [3], -98.9% (active); in test [4] it was -82.5% (active); in test [5], -82.2% (active); in test [6], -35.6% (active). Moreover, the growth is -94.8% (active) in test [7] and -88.6% (active) in test [8].
On to `COc1cc(/C=C2\CCCC3C2=Nc2ccccc2NC3c2cc(OC)c(OC)c(OC)c2)cc(OC)c1OC` (stereo not drawn), for which the growth in test [1] is 23.9%; in test [2], -16.4% (active); in test [3] it was 3.26% (active); in test [4], 5.74% (active); in test [5], 36.9%; in test [6], -58.4% (active). For the same compound, the results for the growth in test [7] and in test [8] were -60.2% (active) and -65.3% (active), respectively.
With `CC(C)CCN(CCC(C)C)CC(=O)Nc1ccc(S(=O)(=O)c2ccc(NC(=O)CN(CCC(C)C)CCC(C)C)cc2)cc1`, the growth in test [1] was 52.7%; in test [2], 42.2%; in test [3], 65.7%; in test [4], -1.98% (active); in test [5], 15.3%; in test [6], -54.2% (active). Also, the growth is 95.8% in test [7] and 54.5% in test [8].
In the case of `O=C(CCl)Nc1ccc(Cc2ccc(NC(=O)CCl)cc2)cc1`, the growth is 14.7% in test [1]; -23.5% (active) in test [2]; 0.989% (active) in test [3]; -21.8% (active) in test [4]; 1.46% (active) in test [5]; -56.8% (active) in test [6]. Besides, the values for the growth in test [7] and in test [8] were -14.9% (active) and 0.445% (active), respectively.
Regarding `O=C(CCn1cnc2c(cc(-c3ccccc3)n2-c2ccccc2)c1=O)Nc1ccc(F)cc1`, the growth in test [1] was 68.2%; in test [2] it was 57.8%; in test [3], 85.2%; in test [4], 95.9%; in test [5], 74.7%; in test [6], 62.5%. Moreover, the growth was 86.2% in test [7] and 73.8% in test [8].
On to `OCC1OC2C(NC(=S)N2c2ccccc2)C(O)C1O` (stereo not drawn), for which the growth in test [1] was 108%; in test [2] it was 106%; in test [3] it was 98.3%; in test [4] it was 98.4%; in test [5] it was 103%; in test [6], 111%. Moreover, the values for the growth in test [7] and in test [8] were 104% and 103%, respectively.
As for `OCCn1cccn1`, the growth was 102% in test [1]; 110% in test [2]; 102% in test [3]; 101% in test [4]; 116% in test [5]; 110% in test [6]. In addition, the growth in test [7] is 97.1%; in test [8], 102%.
With `COc1ccc(-c2nn(-c3cccc(Cl)c3)cc2-c2cc(-c3cccs3)[nH]c(=S)n2)cc1`, the growth in test [1] is 41.6%; in test [2], 46.7%; in test [3] it was 33.5%; in test [4] it was 61.4%; in test [5], 34.1%; in test [6], 20.4%. Also, the growth in test [7] is 37.4%; in test [8], 27.5%.

The values above are taken from PubChem BioAssay (NCI).
